The results in this text go back to ChEMBL document CHEMBL1961873, “Compounds: GSK PKIS; Assays: Nanosyn kinase panel” (2012).

Experiment [1] has as its target High affinity nerve growth factor receptor (Homo sapiens) (UniProt P04629). To be noted: at 1 µM.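 Further: each value is the mean percent inhibition of TRKA.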
The target in experiment [2] is BDNF/NT-3 growth factors receptor (Homo sapiens) (UniProt Q16620). Conditions: at 0.1 µM.
Experiment [3] has the same target. To be noted: at 1 µM.
Experiment [4] concerns the target NT-3 growth factor receptor (Homo sapiens) (UniProt Q16288). To be noted: at 0.1 µM.
The target is the same in experiment [5]. Conditions: at 1 µM.
Experiment [6] concerns the target T1, Tyrosine-protein kinase TXK (Homo sapiens) (UniProt P42681).
T1 sequence (whole entry): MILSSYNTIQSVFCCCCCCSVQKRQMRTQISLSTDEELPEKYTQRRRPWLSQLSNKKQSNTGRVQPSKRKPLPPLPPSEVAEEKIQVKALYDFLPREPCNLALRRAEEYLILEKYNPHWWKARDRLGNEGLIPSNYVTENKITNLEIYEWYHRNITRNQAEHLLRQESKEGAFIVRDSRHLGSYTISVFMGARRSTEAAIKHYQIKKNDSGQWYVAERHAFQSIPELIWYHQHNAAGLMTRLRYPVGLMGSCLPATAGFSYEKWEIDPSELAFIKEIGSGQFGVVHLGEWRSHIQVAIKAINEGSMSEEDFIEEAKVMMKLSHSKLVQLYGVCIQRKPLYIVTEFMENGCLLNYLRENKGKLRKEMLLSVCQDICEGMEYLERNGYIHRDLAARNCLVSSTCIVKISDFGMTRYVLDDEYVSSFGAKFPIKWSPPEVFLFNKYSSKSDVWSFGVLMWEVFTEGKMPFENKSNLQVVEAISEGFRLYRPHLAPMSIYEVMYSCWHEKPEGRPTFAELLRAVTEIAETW
To be noted: at 0.1 µM.

The target in experiment [7] is T1, Tyrosine-protein kinase TXK (Homo sapiens). Conditions: at 1 µM.
The target of experiment [8] is Non-receptor tyrosine-protein kinase TYK2 (Homo sapiens) (UniProt P29597). To be noted: at 0.1 µM.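 Further: each value is a mean of the inhibition readings.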
Sequence of Non-receptor tyrosine-protein kinase TYK2 (Homo sapiens) (P29597 whole entry): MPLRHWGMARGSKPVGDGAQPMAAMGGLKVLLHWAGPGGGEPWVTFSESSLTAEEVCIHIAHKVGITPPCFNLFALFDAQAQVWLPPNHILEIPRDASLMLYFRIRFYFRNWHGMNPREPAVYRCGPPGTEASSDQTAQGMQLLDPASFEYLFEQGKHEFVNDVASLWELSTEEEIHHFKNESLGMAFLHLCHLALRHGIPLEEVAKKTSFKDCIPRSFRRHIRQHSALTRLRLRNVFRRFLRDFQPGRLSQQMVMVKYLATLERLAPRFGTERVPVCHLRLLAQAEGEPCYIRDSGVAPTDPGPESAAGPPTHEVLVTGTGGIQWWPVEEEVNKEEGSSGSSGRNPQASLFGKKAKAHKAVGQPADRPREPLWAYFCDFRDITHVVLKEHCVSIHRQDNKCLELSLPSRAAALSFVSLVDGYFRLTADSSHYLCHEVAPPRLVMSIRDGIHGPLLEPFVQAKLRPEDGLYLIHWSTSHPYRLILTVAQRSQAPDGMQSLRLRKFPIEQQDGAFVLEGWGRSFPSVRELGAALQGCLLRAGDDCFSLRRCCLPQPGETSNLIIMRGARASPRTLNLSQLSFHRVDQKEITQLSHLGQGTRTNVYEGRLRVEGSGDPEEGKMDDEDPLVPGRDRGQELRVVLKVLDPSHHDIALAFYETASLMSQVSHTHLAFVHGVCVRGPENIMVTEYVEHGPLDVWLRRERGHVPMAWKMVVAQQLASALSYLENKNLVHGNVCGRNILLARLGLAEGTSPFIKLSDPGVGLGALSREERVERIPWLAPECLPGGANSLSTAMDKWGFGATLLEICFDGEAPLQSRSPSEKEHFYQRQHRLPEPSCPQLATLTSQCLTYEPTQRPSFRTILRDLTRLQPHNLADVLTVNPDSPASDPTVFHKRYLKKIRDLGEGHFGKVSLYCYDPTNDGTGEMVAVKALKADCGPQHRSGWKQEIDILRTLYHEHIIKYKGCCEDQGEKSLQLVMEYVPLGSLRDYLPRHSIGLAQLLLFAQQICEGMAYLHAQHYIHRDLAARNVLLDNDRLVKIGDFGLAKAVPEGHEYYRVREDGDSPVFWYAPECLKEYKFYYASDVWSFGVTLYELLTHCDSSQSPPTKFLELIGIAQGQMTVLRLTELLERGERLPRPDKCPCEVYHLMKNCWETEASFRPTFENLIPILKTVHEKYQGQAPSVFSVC
Experiment [9] concerns the target T2, Dual specificity protein kinase TTK (Homo sapiens) (UniProt P33981).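 Further: reported figures are mean TTK inhibition at 1 µM.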
T2 sequence (whole entry): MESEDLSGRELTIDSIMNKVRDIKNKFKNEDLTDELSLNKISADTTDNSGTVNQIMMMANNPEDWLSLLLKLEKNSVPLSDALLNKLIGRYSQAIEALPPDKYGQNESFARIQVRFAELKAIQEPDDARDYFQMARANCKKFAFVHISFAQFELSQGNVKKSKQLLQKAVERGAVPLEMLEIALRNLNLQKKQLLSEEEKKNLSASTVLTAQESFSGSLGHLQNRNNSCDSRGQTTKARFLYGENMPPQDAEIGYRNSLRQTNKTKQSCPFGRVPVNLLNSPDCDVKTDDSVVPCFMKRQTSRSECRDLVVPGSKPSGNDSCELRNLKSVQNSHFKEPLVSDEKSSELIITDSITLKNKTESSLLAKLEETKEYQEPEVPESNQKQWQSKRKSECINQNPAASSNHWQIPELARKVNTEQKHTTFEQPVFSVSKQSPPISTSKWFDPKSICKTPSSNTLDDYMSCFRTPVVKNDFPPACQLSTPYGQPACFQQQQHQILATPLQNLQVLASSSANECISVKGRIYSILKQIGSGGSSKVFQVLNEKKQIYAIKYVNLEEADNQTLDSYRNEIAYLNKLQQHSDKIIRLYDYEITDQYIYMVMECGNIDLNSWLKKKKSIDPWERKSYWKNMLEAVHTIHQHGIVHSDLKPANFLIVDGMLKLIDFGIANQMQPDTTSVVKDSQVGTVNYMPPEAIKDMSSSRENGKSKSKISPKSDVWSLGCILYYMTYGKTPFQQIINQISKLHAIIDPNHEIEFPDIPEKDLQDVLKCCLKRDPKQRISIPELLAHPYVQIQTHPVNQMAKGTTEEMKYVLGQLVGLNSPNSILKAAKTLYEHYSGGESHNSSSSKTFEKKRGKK
To be noted: at 1 µM.

The target in experiment [10] is T3, Aurora kinase A (Homo sapiens) (UniProt O14965).
T3 sequence (whole entry): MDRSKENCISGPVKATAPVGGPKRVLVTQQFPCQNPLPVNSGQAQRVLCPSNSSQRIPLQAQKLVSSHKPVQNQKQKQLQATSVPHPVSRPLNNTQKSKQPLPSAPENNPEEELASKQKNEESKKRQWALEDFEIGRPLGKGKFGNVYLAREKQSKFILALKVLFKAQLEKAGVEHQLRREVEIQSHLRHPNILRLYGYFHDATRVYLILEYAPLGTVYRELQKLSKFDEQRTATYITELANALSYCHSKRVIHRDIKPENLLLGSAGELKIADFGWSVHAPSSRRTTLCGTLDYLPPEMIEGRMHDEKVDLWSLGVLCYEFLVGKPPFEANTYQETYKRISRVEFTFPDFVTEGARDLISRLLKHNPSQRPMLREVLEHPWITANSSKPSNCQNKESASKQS
To be noted: at 0.1 µM.

The target of experiment [11] is T3, Aurora kinase A (Homo sapiens). To be noted: at 1 µM.
The target of experiment [12] is Aurora kinase B (Homo sapiens) (UniProt Q96GD4). To be noted: at 0.1 µM.
Sequence of Aurora kinase B (Homo sapiens) (Q96GD4 whole entry): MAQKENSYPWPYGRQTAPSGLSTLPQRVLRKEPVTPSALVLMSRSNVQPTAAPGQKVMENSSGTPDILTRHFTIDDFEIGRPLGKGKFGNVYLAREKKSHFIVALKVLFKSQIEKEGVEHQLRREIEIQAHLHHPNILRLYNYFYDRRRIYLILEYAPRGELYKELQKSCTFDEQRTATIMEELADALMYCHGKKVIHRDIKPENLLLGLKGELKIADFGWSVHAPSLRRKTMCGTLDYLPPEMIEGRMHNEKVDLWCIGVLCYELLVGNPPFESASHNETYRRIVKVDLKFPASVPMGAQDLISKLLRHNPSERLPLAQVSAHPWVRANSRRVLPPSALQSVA
The target is the same in experiment [13]. Conditions: at 1 µM.
For experiment [14], the target named is T4, Aurora kinase C (Homo sapiens) (UniProt Q9UQB9).
T4 sequence (whole entry): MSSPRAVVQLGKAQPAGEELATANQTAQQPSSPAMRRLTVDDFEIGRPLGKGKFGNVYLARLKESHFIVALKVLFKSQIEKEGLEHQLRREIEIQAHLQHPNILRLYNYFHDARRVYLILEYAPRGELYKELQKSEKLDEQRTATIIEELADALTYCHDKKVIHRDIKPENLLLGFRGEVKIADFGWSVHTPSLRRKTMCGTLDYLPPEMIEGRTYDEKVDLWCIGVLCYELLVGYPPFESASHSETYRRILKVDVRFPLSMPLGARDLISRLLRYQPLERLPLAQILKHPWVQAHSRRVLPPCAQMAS
Conditions: at 0.1 µM.

Experiment [15] addresses T4, Aurora kinase C (Homo sapiens). Conditions: at 1 µM.
For experiment [16], the target named is Serine/threonine-protein kinase 10 (Homo sapiens) (UniProt O94804). Conditions: at 0.1 µM.
Sequence of Serine/threonine-protein kinase 10 (Homo sapiens) (O94804 whole entry, looked up): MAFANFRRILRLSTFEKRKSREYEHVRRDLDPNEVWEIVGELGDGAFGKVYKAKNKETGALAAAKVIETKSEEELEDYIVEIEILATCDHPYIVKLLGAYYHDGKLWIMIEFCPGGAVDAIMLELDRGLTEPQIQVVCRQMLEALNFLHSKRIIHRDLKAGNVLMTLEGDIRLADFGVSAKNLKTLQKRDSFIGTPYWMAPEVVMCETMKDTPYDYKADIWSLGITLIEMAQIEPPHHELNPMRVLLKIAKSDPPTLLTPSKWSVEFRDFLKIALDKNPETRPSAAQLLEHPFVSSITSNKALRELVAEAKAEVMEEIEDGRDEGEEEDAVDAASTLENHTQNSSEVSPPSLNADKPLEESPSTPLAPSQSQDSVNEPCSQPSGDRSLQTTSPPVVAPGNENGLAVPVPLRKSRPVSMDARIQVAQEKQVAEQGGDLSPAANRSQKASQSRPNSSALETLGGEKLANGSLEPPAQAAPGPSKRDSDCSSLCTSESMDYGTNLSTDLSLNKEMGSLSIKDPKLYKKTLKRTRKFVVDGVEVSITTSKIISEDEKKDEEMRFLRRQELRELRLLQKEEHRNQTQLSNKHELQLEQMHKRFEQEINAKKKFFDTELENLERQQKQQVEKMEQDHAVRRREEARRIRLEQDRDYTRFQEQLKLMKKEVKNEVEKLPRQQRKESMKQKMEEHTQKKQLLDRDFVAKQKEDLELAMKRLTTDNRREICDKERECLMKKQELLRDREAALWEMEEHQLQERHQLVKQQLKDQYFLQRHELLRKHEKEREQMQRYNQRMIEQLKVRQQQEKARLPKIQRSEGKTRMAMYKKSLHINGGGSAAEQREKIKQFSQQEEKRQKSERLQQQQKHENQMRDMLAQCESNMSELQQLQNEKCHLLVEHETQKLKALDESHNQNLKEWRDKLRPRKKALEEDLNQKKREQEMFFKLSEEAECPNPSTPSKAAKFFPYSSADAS
The target is the same in experiment [17]. Conditions: at 1 µM.
In experiment [18] the target is T5, Mitogen-activated protein kinase kinase kinase kinase 2 (Homo sapiens) (UniProt Q12851).
T5 sequence (whole entry): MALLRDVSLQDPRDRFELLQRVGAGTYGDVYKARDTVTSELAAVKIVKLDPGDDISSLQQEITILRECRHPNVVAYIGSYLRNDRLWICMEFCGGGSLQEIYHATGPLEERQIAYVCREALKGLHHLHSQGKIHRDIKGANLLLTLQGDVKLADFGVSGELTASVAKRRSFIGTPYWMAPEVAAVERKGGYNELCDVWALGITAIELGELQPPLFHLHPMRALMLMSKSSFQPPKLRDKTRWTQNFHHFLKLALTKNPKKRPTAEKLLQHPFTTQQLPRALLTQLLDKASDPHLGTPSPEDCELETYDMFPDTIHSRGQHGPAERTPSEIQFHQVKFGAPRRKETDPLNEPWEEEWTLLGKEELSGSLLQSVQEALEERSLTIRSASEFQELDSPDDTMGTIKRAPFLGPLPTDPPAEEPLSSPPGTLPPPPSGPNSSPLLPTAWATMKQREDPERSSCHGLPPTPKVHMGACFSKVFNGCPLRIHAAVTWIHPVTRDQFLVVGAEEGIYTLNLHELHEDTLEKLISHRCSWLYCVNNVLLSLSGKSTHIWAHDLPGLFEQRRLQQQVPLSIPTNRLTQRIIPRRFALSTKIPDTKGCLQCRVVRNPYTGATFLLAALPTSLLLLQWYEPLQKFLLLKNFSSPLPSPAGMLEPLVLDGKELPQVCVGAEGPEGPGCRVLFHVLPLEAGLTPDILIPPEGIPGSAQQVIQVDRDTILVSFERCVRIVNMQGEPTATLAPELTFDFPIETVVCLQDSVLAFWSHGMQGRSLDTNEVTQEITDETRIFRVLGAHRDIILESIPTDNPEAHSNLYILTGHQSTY
Conditions: at 0.1 µM.

Experiment [19] addresses T5, Mitogen-activated protein kinase kinase kinase kinase 2 (Homo sapiens). Conditions: at 1 µM.
The target of experiment [20] is Mitogen-activated protein kinase kinase kinase kinase 4 (Homo sapiens) (UniProt O95819). To be noted: at 0.1 µM.
Sequence of Mitogen-activated protein kinase kinase kinase kinase 4 (Homo sapiens) (O95819 2-1239 limits assumed): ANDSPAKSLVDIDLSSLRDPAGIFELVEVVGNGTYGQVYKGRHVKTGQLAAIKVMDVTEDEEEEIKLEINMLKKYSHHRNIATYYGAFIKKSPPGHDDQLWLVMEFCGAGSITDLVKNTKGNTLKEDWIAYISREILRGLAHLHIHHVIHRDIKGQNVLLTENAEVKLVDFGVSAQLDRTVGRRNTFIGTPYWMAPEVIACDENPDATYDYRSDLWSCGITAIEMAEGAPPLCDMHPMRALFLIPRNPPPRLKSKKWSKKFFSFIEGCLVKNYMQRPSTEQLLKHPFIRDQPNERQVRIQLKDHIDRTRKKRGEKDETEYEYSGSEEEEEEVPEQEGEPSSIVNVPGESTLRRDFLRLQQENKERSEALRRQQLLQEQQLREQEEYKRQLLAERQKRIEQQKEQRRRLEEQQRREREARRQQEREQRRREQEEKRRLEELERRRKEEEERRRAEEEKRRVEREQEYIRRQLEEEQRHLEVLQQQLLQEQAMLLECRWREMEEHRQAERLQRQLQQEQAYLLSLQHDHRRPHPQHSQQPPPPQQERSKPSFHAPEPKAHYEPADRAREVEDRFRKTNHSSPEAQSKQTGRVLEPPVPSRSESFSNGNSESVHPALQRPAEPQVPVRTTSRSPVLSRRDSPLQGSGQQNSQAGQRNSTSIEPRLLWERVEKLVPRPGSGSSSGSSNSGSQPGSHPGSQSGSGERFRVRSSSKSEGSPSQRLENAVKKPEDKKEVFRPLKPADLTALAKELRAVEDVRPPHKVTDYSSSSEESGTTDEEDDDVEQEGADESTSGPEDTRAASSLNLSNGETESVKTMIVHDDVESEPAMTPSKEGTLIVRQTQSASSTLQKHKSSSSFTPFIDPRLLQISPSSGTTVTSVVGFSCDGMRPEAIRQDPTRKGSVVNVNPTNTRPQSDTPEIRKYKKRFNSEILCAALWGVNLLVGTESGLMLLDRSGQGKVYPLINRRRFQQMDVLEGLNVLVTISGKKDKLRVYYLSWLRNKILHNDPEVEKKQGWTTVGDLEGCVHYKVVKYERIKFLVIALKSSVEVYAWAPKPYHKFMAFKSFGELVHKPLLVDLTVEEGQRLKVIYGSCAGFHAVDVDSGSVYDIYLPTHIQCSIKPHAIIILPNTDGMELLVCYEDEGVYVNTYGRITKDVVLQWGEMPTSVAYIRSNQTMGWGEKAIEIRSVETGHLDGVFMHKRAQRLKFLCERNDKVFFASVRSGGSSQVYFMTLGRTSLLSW

Structures are written as SMILES.

Sequence of High affinity nerve growth factor receptor (Homo sapiens) (P04629 33-796 limits assumed): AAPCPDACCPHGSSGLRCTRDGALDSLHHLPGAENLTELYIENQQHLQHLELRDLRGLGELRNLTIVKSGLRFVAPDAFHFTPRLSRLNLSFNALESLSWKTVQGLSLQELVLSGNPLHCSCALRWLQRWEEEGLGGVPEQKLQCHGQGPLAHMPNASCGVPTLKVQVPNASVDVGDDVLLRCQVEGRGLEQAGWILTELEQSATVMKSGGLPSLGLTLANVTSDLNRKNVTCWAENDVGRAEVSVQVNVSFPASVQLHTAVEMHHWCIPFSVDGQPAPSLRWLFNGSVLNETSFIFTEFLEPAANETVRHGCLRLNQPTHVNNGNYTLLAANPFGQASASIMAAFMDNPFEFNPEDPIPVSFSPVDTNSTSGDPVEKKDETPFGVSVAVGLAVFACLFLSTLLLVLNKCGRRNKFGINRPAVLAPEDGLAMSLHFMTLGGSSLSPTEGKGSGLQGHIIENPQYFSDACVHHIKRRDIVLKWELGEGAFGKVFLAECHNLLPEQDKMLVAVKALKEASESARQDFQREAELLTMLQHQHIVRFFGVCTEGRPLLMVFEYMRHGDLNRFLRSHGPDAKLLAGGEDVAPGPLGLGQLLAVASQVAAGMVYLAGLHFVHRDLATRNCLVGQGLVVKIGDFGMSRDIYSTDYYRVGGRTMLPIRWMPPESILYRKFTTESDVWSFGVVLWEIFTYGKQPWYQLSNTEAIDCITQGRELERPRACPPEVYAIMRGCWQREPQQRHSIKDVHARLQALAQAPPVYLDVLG

Regarding `COc1cc2ncn(-c3cc(OCc4ccccc4C(F)(F)F)c(C(=O)N(C)C)s3)c2cc1OC`, the inhibition is 8.1% in [1]; -0.07% in [2]; 7.43% in [3]; 5.43% in experiment [4]; 16.2% in experiment [5]; 1.47% in experiment [6]. In addition, the inhibition in experiment [7] was 3.4%; in experiment [8] it was -4.64%; in experiment [9], 10.4%; in experiment [10] it was 0.68%; in experiment [11] it was 9.82%; in experiment [12] it was 5.54%. The inhibition in [13] was 31.1%; in experiment [14], 3.22%; in [15] it was 46.2%; in experiment [16], 12.9%; in experiment [17], 55.8%; in experiment [18], 0.57%. Further, the inhibition in experiment [19] amounted to 2.23%; in [20], 0.42%.
For the compound `CCN(CC)S(=O)(=O)c1ccc(OC)c(Nc2ncc(-c3ccccc3)o2)c1`, the inhibition worked out at 41.5% in [1]; 5.72% in [2]; 41.5% in experiment [3]; 4.27% in [4]; 35.2% in experiment [5]; 3.92% in experiment [6]. Besides, the inhibition in experiment [7] was 24.9%; in experiment [8] it was -1.59%; in experiment [9] it was 8.57%; in [10] it was 1.61%; in experiment [11] it was 13.9%; in [12], 1.33%. Besides, the inhibition in [13] is 4.64%; in experiment [14], 2.12%; in [15], -4.34%; in [16] it was 2.55%; in experiment [17], 8.37%; in experiment [18], 1.18%. The inhibition in experiment [19] stood at 1.77%; in experiment [20], 2.08%.
`CCc1nn2ncccc2c1-c1ccnc(NC2CC2)n1`: the inhibition in experiment [1] is 2.38%; in [2], -0.25%; in [3], 2.68%; in [4], 1.72%; in [5], 1.87%; in [6], 3.61%. Moreover, the inhibition was 3.63% in experiment [7]; -2% in [8]; 6.05% in experiment [9]; 3.98% in experiment [10]; 14.8% in [11]; 2.59% in experiment [12]. The inhibition is 17.4% in [13]; 3.06% in experiment [14]; 24.8% in experiment [15]; 3.95% in experiment [16]; 8.22% in experiment [17]; 0.96% in experiment [18]. The inhibition in experiment [19] is 3.67%; in experiment [20], 0.62%.
For `Clc1ccc(-c2nn3ncccc3c2-c2ccnc(Nc3ccccc3)n2)cc1`, the inhibition in [1] is 6%; in [2], 2.34%; in [3] it was 3.72%; in experiment [4], 1.69%; in experiment [5] it was 2.21%; in experiment [6], 3.54%. Moreover, the inhibition in experiment [7] was 14.9%; in experiment [8], 0.28%; in experiment [9], 4.5%; in experiment [10], 0.9%; in [11] it was 25.5%; in experiment [12] it was 3.6%. Moreover, the inhibition in [13] was found to be 20.2%; in [14], 1.35%; in experiment [15] it was 36.1%; in experiment [16], 4.2%; in experiment [17] it was 40.8%; in [18], 1.09%. Further, the inhibition in experiment [19] came out at 5.08%; in experiment [20], 5.07%.

In general, inhibition refers to the relative decrease from the control value, in per cent.
